# Most compounds without a hit are left out; they make up all but 1.6% or so of the library.
# gsp ag = qHTS for Agonist of gsp, the Etiologic Mutation Responsible for Fibrous Dysplasia/McCune-Albright Syndrome: qHTS; gsp mutant cells, cAMP HTRF, 30 min; Potency, µM (highest dose often 76.9 µM), without a hit: top-dose activation (cAMP increase), actives largely listed as activators; 0.13% of 340,000 active; active means well fitted activation curve with a large enough effect; inconclusive means small, poorly fitted or top-dose-only effect, or another doubt; inactive means no such curve, though single readings can be large or run the other way; cell line not stated here;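 further: phosphodiesterase inhibitor Ro 20-1724 added with compounds to block cAMP breakdown; potency means the concentration at half of the fitted maximal effect; nearly all actives have a fitted effect of over 60% in size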
#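 Cells stably selected in G418 were plated at 2000/well, grown 16-24 hr, then given compounds in DMSO with the PDE inhibitor […] (300 uM solution added) for 30 min at 37C; cAMP was read by HTRF.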
# Giardia kill = Small Molecules that selectively kill Giardia lamblia: qHTS; Giardia lamblia trophozoite viability; activity change, % at 7.66 µM, hits read low; 0.15% of 340,000 active; AID 540267, 2011; in the data active means activity change below about -80%; inconclusive means between about -30% and that limit;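 further: parasites exposed to compound for two days anaerobically before the ATP read; on the % scale 0 is the no-effect control and ±100 the full control effect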
#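 Luminescent ATP signal served as the viability read-out, measured 15-30 min after adding ATP detection reagent to trophozoites that had been incubated with compounds for 48 hrs at 37 deg C anaerobically at 100 cells/well.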
# RXFP1 antag = qHTS Assay for Antagonists of the Relaxin Receptor RXFP1; Relaxin receptor 1 (Homo sapiens), Q9HBX9; HEK293-RXFP1, relaxin-stimulated cAMP HTRF, 30 min; hits give low values; activity change, negative = inhibition, % at 57.5 µM; 0.59% of 350,000 active; AID 1259400, 2018;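 active means activity change of -60% or lower, but not beyond a set lower limit; inconclusive means change between -60% and -40%, or beyond the set limit; inactive means change above -40%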; further: on the % scale 0 is the no-effect control and ±100 the full control effect
# Target sequence (Q9HBX9 whole entry, looked up): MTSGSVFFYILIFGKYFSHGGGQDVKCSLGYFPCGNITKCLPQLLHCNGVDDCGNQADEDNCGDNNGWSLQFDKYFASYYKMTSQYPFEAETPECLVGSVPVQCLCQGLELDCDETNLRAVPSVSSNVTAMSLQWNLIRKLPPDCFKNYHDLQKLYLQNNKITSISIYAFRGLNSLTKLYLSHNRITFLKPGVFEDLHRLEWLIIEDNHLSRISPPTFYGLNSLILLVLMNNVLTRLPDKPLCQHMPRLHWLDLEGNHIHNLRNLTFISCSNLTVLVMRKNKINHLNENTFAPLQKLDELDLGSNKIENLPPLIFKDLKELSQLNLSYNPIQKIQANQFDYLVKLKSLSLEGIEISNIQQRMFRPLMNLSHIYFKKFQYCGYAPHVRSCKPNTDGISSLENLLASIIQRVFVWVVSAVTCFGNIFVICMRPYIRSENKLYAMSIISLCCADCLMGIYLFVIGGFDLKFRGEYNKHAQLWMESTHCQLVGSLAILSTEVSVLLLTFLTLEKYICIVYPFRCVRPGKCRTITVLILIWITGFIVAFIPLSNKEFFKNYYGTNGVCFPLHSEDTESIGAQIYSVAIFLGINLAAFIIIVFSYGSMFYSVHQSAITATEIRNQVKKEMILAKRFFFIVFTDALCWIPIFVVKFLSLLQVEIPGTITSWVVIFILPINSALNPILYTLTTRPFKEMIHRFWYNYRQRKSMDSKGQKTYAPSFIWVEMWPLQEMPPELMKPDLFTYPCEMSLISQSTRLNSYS
# RXFP1 agonist = qHTS Assay for Agonists of the Relaxin Receptor RXFP1; Relaxin receptor 1 (Homo sapiens), Q9HBX9; HEK293T-RXFP1 cAMP TR-FRET, 30 min; response scale: percent of porcine relaxin response, buffer zero; Potency, µM (titrated, usually from 57.5 µM), without a hit: at the top dose activation, hits mostly activators; 0.3% of 370,000 active; AID 2676, 2010; active means well fitted activation curve with a large enough effect; inconclusive means small, poorly fitted or top-dose-only effect; further: potency means the concentration at half of the fitted maximal effect; on the % scale 0 is the no-effect control and ±100 the full control effect; nearly all actives have a fitted effect of over 60% in size
#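 Agonist response is measured as cAMP accumulation in an RXFP1-transfected HEK293T line under PDE4 inhibition. Values are scaled between buffer-only and 29 nM porcine relaxin, and EC50s come from standard Hill equation fits.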
# gsp antagonist = qHTS for Antagonists of gsp, the Etiologic Mutation Responsible for Fibrous Dysplasia/McCune-Albright Syndrome: qHTS. gsp-mutant cells, cAMP HTRF, 30 min. Potency, µM (top dose mostly 76.9 µM), without a hit: at the highest dose activity change, negative = inhibition, hits mostly inhibitors. 0.4% of 340,000 active; calls by dose curve; cell line not stated here;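 further: intracellular cAMP measured with PDE inhibitor Ro 20-1724 present during compound exposure; potency means the concentration at half of the fitted maximal effect; on the % scale 0 is the no-effect control and ±100 the full control effect; nearly all actives have a fitted effect of over 65% in size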
#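 Measurement of cellular cAMP by homogeneous time-resolved fluorescence following a 30 min compound exposure at 37C. The PDE inhibitor […] was present throughout; the assay buffer was DPBS with 0.05% BSA and 0.005% Tween 20.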
# FBPA coupling cs = qHTS Assay for Inhibitors of Fructose-1,6-bisphosphate Aldolase from Giardia Lamblia: Coupling assay counterscreen. coupling enzyme system counterscreen, AmpLite Red fluorescence. activity change, negative = inhibition, % at 58.2 µM, hits read low. 0.67% of 290,000 active; in the data active means activity change below about -30%; further: on the % scale 0 is the no-effect control and ±100 the full control effect
#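 Compounds tested against the coupling enzymes alone at 57.5 uM final; readout was AmpLite Red fluorescence (525/598 nm) after 20 min at RT.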
# Numbers without * were called inactive; ? = inconclusive; nt = no result given; [ ] = another dose, or the depositor's remark.
SMILES,gsp ag,Giardia kill,RXFP1 antag,RXFP1 agonist,gsp antagonist,FBPA coupling cs
Cc1ccccc1NC(=S)Nc1cccc2cnccc12,10%[15.4 µM],-3,1,2%,-2%,-52*
CCOc1nc(C#N)nc(N2CCOCC2)n1,nt,-21,nt,nt,nt,nt
COc1ccc(C2C(C(=O)c3ccco3)=C(O)C(=O)N2Cc2cccnc2)cc1OC (stereo not given),6%,-5,3,2%,4%,5
Nc1ccc2c(c1)CN1C(=O)c3ccccc3C1=N2,nt,nt,-15,nt,nt,nt
Cc1cc(C)cc(OCC(=O)N/N=C/c2ccc([N+](=O)[O-])o2)c1,3%[15.4 µM],-88*,-9,-1%,3%,-7
O=C(Nc1ccc(N2CCOCC2)c(Cl)c1)c1cc2ccccc2o1,-12%,-17,-27,0%,-22%,-33*
COc1ccc(NC(=O)c2ccc(NC(=O)CCS(=O)(=O)c3cccs3)cc2)cc1,-7%,-4,-97*,0%,-8%,-1
COc1ccc(CN(CC(=O)NCCC(C)C)C(=O)CCC(=O)Nc2nccs2)cc1,3%,-4,-69*,-4%,-2%,-2
Cc1cc2c(NC(=O)Nc3ccc(F)cc3)cccc2nn1,-10%,27,-1,4%,-4%,-31*
COc1ccc(-c2cc3nc4n(c(=O)c3s2)CCC4)cc1,16µM*,?,22,4%,5%,0
CCOC(=O)c1c(-c2ccccc2Cl)csc1NC(=O)CSc1nc(C)cc(=O)[nH]1,-33%,4,-80*,1%,?,8
O=C(O)c1ccc(Nc2cc(Cl)c3nonc3c2[N+](=O)[O-])cc1,24%[15.4 µM],11,-11,5%,-1%,-4
COc1cc(NC(=O)c2cc3ccccc3cc2O)c(OC)cc1Cl,?,?,-20,5%,20µM*,-7
COC(=O)C1CCN(CC(=O)NC(=O)Nc2ccccc2F)CC1,-58%,-1,-15,nt,6%,nt
Cc1ccc(OCC(=O)NNC(=O)C2CCN(c3ncnc4sc(C)c(C)c34)CC2)cc1,38%[15.4 µM],17,-8,2%,-25%,nt
CC(C)(C)c1cc(CN2CCCCC2)cc(C(C)(C)C)c1O,nt,nt,nt,-2%,nt,-56*
CCCCC1=CC2=C(c3ccco3)C(=O)C(C)(OC(=O)c3ccc(OC)cc3)C(=O)C2=CN1Cc1ccc(OC)cc1 (stereo not given),nt,nt,nt,14%,nt,0
COc1ccc(CCNC(=O)c2cc(-c3ccccc3)c(N3CCOCC3)s2)c(OC)c1OC,-18%,?,-7,3%,32µM*,5
Cc1ccc(C)c(N2CCN(C(=O)CCNC(=O)Cn3ccc4ccccc4c3=O)CC2)c1,?,7,-2,1%,-17%,3
CC1CCN(S(=O)(=O)c2ccc(NC(=O)CNC3CCCCC3)cc2)CC1,?,18,-104*,-3%,8%,1
Cc1csc(=O)n1CCC(=O)OCC(=O)c1c(N)n(C)c(=O)n(C)c1=O,25µM*,4,13,25%,2%,nt
COC(=O)C/C=C\[C@@H](C)[C@@H](/C=N\OC[C@@H](O)[C@H]1O[C@H]2OC(C)(C)O[C@H]2[C@@H]1O)OC,nt,nt,nt,nt,nt,2
COc1cccc(-c2nnc3n2N=C(c2c(OC)cccc2OC)CS3)c1,nt,nt,nt,nt,nt,6
O=[N+]([O-])c1c(Nc2cccc(O)c2)cc(Cl)c2nonc12,1%,-5,?,1%,35µM*,-3
CO[C@H]1COC(=O)[C@H](C)COC(=O)[C@@H](Cc2ccccc2)NC(=O)C/C=C\[C@H]1C,nt,nt,nt,nt,nt,2
O=[N+]([O-])c1ccc(O)c(C=Nc2cccc3ncccc23)c1,?,30,-3,-2%,-19%,-21
CC(C)=CCC/C(C)=C/CC/C(C)=C/C(=O)OCC(=O)[C@@]1(O)CC[C@H]2[C@@H]3CCC4=CC(=O)C=C[C@]4(C)[C@H]3[C@@H](O)C[C@@]21C,nt,nt,-20,nt,nt,nt
COc1ccc(N=C2SCC(=O)N2CCc2ccc(OC)c(OC)c2)cc1,-9%,-12,7,1%,-12%,-1

# Screening data as filed in PubChem.
